High-throughput results deposited in PubChem by National Center for Advancing Translational Sciences (NCATS).
TRPML1 ag: human mucolipin-1 channel agonism. Q9GZU1. TRPML1-expressing cells, Ca2+ dye fluorescence, FDSS. activation, % (no concentration beside the values). hit rate 0.12% among 410,000. AID 624414; in the data active means activation above about 50%; inconclusive means mostly about 30% to 49%; further: 0% is about no effect
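Tet-induced TRPML1-DL cells, 1,500 per well, cultured overnight, were loaded with a no-wash Ca2+ dye for 45–90 min. Calcium fluorescence was recorded on the FDSS for 110 s after compound addition, before the EC80 agonist (4 uM 54-4) was added.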
TRPV1 potentiator: enhances activation of the human vanilloid receptor TRPV1 | Q8NER1 | potentiation, % at 8.33 µM | TRPV1-expressing cells, Fluo-8 calcium influx, capsaicin EC20 potentiation | hit rate 0.02% among 320,000; in the data active means potentiation above about 80%; inconclusive means between about 30% and that limit; further: 0% is about no effect
Target sequence (Q8NER1 whole entry, looked up): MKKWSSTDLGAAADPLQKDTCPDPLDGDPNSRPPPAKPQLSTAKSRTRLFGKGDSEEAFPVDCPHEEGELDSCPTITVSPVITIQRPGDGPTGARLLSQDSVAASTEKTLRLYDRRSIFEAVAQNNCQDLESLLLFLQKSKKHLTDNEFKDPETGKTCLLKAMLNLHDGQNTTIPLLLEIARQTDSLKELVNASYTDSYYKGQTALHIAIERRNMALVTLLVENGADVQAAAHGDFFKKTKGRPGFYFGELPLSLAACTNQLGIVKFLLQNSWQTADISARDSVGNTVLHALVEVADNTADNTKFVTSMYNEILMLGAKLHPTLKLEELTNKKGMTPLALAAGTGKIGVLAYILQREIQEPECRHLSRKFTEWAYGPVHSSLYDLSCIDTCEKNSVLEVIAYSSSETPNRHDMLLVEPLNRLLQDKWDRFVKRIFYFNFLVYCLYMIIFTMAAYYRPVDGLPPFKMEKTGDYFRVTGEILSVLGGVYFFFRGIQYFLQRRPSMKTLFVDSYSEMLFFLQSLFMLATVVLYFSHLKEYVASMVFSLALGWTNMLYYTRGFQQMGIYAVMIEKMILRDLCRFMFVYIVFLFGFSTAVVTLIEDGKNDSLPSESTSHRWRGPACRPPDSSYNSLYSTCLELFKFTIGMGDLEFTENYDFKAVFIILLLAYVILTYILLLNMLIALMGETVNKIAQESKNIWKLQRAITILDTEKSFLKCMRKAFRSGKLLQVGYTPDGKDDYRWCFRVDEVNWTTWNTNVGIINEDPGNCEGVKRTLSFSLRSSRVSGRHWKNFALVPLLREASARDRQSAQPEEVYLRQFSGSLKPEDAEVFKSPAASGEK
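Cells expressing TRPV1 were dye-loaded with Fluo-8 and read kinetically: 10 s baseline, 3 min after compound (agonist portion), then 2 min after EC20 capsaicin (allosteric enhancer portion). Calcium-bound dye fluorescence at 480/520 nm.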
TRPML1 blocker: human mucolipin-1 channel inhibition. Q9GZU1. activity change, negative = inhibition, % (no concentration beside the values). hit rate 0.02% among 390,000. TRPML1-inducible cells, Ca2+ dye fluorescence, FDSS; hits give low values; inhibition of EC80 agonist-evoked calcium signal. AID 624415; in the data active means activity change below about -50%; inconclusive means between about -30% and that limit;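 further: stimulus is agonist 54-4 at its EC80 concentration; on the % scale 0 is the no-effect control and ±100 the full control effect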
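Calcium fluorescence in TRPML1-DL cells induced overnight with Tet: a 110 s read after compound pin addition, then a 110 s antagonist read after challenge with 54-4 at 4 uM final (EC80).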
TRPV1 agonist: human TRPV1 agonism; TRPV1-expressing cells, Fluo-8 calcium influx, agonist mode; activation, % at 8.33 µM; Q8NER1; hit rate 0.19% among 320,000; in the data active means activation above about 80%; inconclusive means between about 30% and that limit; further: 0% is about no effect
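TRPV1-expressing cells were cultured overnight at 35.5C and loaded with Fluo-8 calcium dye for 40 to 90 min at room temperature. After a 10 s baseline, compound was added and calcium influx was read kinetically for 3 min (ex 480/em 520 nm).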
Numbers without * were called inactive; ? = inconclusive; · = no result given. Hits are enriched below; roughly 0.27% of the tested compounds scored in any of these assays.

SMILES	TRPML1 ag	TRPV1 potentiator	TRPML1 blocker	TRPV1 agonist
C/C(CC(=O)Nc1cc(C)ccn1)=N\NC(=O)c1ccccc1C	61*	7	-11	6
CCc1nnc(NC(=O)c2cc(=O)c3cc(C)ccc3o2)s1	-1	·	7	·
COc1ccc(CNC(=O)CCCc2ccccc2)cc1	0	·	12	·
CC(=O)Nc1ccc(NC(=O)N2CCOCC2)cc1	-1	·	-2	·
Oc1cccc(Nc2cc(-c3ccccc3)ncn2)c1	-1	·	-3	·
Cc1ccc(NC(=O)C2CCN(C(=O)c3sc4nc[nH]c(=O)c4c3C)CC2)cc1F	1	·	3	·
Cc1ccc(C(c2nnnn2Cc2ccccc2)N2CCN(Cc3ccncc3)CC2)cc1 (centres undefined)	-1	·	·	·
COc1cc(CNc2ccc3[nH]c(=O)[nH]c3c2)ccc1OCc1ccccc1F	1	-10	-4	?
Cc1cc(N)c(NC2=CC(=O)CC(C)(C)C2)cc1C	60*	?	4	2
CCOc1ccc(C2c3cc(OC)c(OC)cc3CC(=O)N2c2ccccc2)cc1 (centres undefined)	0	8	-51*	-4
CC(=O)c1ccc(N2CCN(C(=O)CCS(=O)(=O)c3ccc4c(c3)oc(=O)n4C)CC2)cc1	-1	·	-9	·
CC(=O)Nc1sc(N/N=C/c2ccccc2)nc1-c1ccc(C)cc1	0	3	18	4
C=CCn1c(=O)[nH]c2nc3cc(N=CN(C)C)c(C)cc3nc2c1=O	25	-6	-3	27
CCC(C)NC(=O)C1=CCN(S(=O)(=O)c2ccc(C)cc2)CC1 (centres undefined)	0	4	-54*	-3
CCc1ccc(NC(=O)CNCc2ccc(OC)c(OC)c2)cc1	0	-17	27	85*
CCCC12CN3CC(C)(CN(C1)C3c1cn(CC)c3ccccc13)C2=O (centres undefined)	0	·	-1	·
CC(=O)c1ccc(C(=O)Nc2ccc3c(c2)C(=O)NC3=O)cc1	-1	?	-10	9
Cc1ccccc1NC(=O)c1ccc(-c2ccc(Cl)cc2Cl)o1	3	3	-51*	15
O=C(O)c1sc2cccc(Cl)c2c1Cl	0	-8	1	83*
C1=C(c2ccc(-c3ccccc3)cc2)Nc2ncnn2C1c1ccco1 (centres undefined)	69*	24	2	12
COc1ccc(S(=O)(=O)N2CC3CCCN3c3ccc(C(F)(F)F)cc32)cc1 (centres undefined)	80*	?	-7	-1
N#Cc1ccc(/C=C\c2nccc3c2[nH]c2ccccc23)cc1	4	-2	-7	90*
Cc1ccc(Cl)cc1NC(=O)CSc1ccc(C(=O)O)cn1	0	·	36	·
O=C(Cc1ccccc1)Nc1ccc(N2CCCC2)cc1	0	-2	-13	0
COc1ccccc1Nc1ncnc2c1cnn2-c1cccc(C)c1	0	5	0	85*
SMILES	TRPML1 ag	TRPV1 potentiator	TRPML1 blocker	TRPV1 agonist
CCCCN(C)C1=CC2=CC(=C(C#N)C#N)CCC2CC1 (centres undefined)	125*	-2	-64*	101*
O=C(NCc1ccc(F)cc1)C1CCCN(c2nc3ccsc3c(=O)s2)C1 (centres undefined)	0	-20	1	83*
COc1ccc(S(=O)(=O)N2CCN(C(=O)c3cc(-c4ccccc4OC)n[nH]3)CC2)cc1	2	17	2	82*
Cc1ccc(NC(=O)CN(C)C(=O)c2cc3c(s2)CCCCC3)cc1	1	-17	-29	20
O=C(/C=C/c1cc(Br)ccc1F)Nc1cccnc1	0	8	5	80*
CCN1C(=O)C2(c3ccccc31)c1c(oc3ccc(C)cc3c1=O)C(=O)N2CCCOC(C)C (centres undefined)	0	·	7	·
CC(=O)c1ccc(NC(=O)c2ccc3snnc3c2)cc1	0	-10	1	?
COc1ccccc1CNC(=O)c1cc2sccc2n1Cc1ccc(Cl)cc1	0	·	-5	·
CC(C)(C)c1ccc(C(=O)Nc2ccc3c(c2)C(=O)NC3=O)cc1	0	-11	-5	86*
O=C1c2cccc3c(N4CCCCC4)ccc(c23)C(=O)N1c1ccccc1O	58*	0	-9	?
CC(C)(C)OC(=O)N1CCC(c2c(C(=O)N3CCC(c4ccccc4)C3)cnn2-c2cccc(Cl)c2)CC1 (centres undefined)	57*	·	-10	·
CC1CC(C)CN(C(=O)c2cc(S(=O)(=O)N3CCCCC3)ccc2Cl)C1 (centres undefined)	2	-13	-13	104*
Cc1[nH]c2ccccc2c1C(=O)C(=O)NC1CC1	0	-3	5	82*
CCOc1ccc(OCCOCCNCCOC)cc1	60*	3	-25	2
